The values that follow come from PubChem BioAssay.

A short description of assay [1]: EMT-state selective cytotoxicity in co-culture – imaging, PC-3E GFP, TEM4-18 mCherry, primary screen (AID 1345086;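 active = compounds killing one labelled cell type while sparing the other, by normalised counts and ratio limits, not self-fluorescent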;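 as to all read-outs here: cells exposed to compound for 72 h before imaging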;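 as to red/green cell ratio (normalised): normalised mesenchymal count divided by normalised epithelial count so high means epithelial killing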). The conditions noted are these: PC-3E GFP / TEM4-18 mCherry co-culture, imaging cell counts, at 1 µM; for red/green cell ratio (normalised): actives lie on both sides, counts scaled to control wells, 1 = unselective.
Assay [2] is described as follows: viability loss in pontine glioma line – cell-based, SU-DIPG-XVII, MIPE5.0, CellTiter-Glo, qHTS, dose response (AID 1347060).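 Also: cells exposed to compound for 48 hours before viability readout.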 Conditions: CellTiter-Glo ATP luminescence. On the technique in general: Cellular ATP, detected with luciferase, serves as a proxy for viable cell number.
Assay [3] can be described thus: viability loss in pontine glioma line – cell-based, SU-DIPG-IV, MIPE4.0, CellTiter-Glo, qHTS, dose response (AID 1347063; cut-off not given, nearly all actives have AC50 up to about 30 µM;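 also: compound exposure lasted 48 hours before the viability readout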). The conditions noted are these: CellTiter-Glo ATP luminescence.
Assay [4] can be described thus: viability loss in pontine glioma line – cell-based, SU-DIPG-XXV, MIPE5.0, CellTiter-Glo, qHTS, dose response (AID 1347065).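 Also: cells exposed to compound for 48 hours before ATP readout.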 The conditions noted are these: CellTiter-Glo ATP luminescence.
Assay [5] in a line: viability loss with induced miR-34 in A549 – imaging, A549 dox-inducible miR-34, nuclei and caspase counts, primary screen (AID 1347080;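 active = compounds whose cell count with miR-34 switched on is under 0.7 times the count with it off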). Conditions: A549 miR-34 inducible, Hoechst nuclei count, 48 h.
Assay [6] is described as follows: MELAS cybrid and Rieske KO viability enhancers – cell-based, MELAS cybrids, Rieske KO mouse fibroblasts, CellTiter-Glo, primary screen (AID 1508586;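 active = mean z-score across replicates of 1.96 or higher in either the MELAS or the Rieske mutant cell line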;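 also: z relative to plate mean and SD of compound and empty wells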). Conditions: low glucose.
Assay [7] is described as follows: viability loss in pontine glioma line – cell-based, SU-DIPG-XIII, MIPE4.0, CellTiter-Glo, qHTS, dose response (AID 1347061; cut-off not given, nearly all actives have AC50 up to about 37 µM;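 also: cells exposed to compound for 48 hours before readout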). The conditions noted are these: CellTiter-Glo ATP luminescence.
The nature of assay [8]: viability loss in pontine glioma line – cell-based, SU-DIPG-XIII, MIPE5.0, CellTiter-Glo, qHTS, dose response (AID 1347064; cut-off not given, nearly all actives have AC50 up to about 23 µM;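 as to AC50: cells exposed to compound for 48 hours before the viability read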). Conditions: CellTiter-Glo ATP luminescence.
A short description of assay [9]: growth inhibition of DIPG cells – cell-based, MIPE4.0 library, CellTiter-Glo luminescence, qHTS (AID 1347066; cut-off not given, nearly all actives have AC50 up to about 30 µM;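 also: cells exposed to compound for 48 hours before readout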). Conditions: SU-DIPG-VI viability, CellTiter-Glo ATP luminescence.
Assay [10] is described as follows: JHH-DIPG-1 glioma cell viability, MIPE5.0 library, CellTiter-Glo luminescence, qHTS (AID 1347067).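 Also: cells exposed to compound for 48 hours before readout.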 The conditions noted are these: JHH-DIPG-1 glioma viability, CellTiter-Glo ATP luminescence.
Assay [11] is described as follows: growth inhibition of DIPG cells – cell-based, MIPE5.0 library, qHTS (AID 1347068; cut-off not given, nearly all actives have IC50 up to about 30 µM;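 as to IC50: cells exposed to compound for 48 hours before viability readout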). Conditions: SU-DIPG-XXV viability. In general terms: In qHTS, concentration-response curves come from the screen itself.
Assay [12] addresses NAD(+) hydrolase SARM1 (Homo sapiens) (UniProt Q6SZW1). As to the kind of experiment: blocking NAD cleavage by SARM1 SAM-TIR – cell lysate, NAD-Glo luminescence (AID 1508614;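 active = compound whose remaining NAD level is above about 45 nM, limit read from the data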;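 also: higher remaining NAD means stronger inhibition of SARM1 NADase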). The conditions noted are these: SAM-TIR HEK293T lysate NADase, at 1 µM, stronger effect = higher value.
Assay [13] in a line: P. berghei load reduction in hepatocytes – cell-based, HepG2, luciferase luminescence, HepG2 viability, primary screen (AID 624349; in the data active = parasite load remaining mostly below about 12%, no sharp cut-off; inactive = mostly above about 10%;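 also: 100% = mean of DMSO negative control wells on the same plate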). The conditions noted are these: P. berghei liver stage in HepG2, luciferase luminescence, concentration not given here; parasite load remaining: stronger effect = lower value; viability: measured here: HepG2 viability without parasites.
Assay [14] addresses Mitogen-activated protein kinase 7 (Homo sapiens) (UniProt Q13164). As to the kind of experiment: Gal4-ERK5 driven luciferase induction – cell-based, HTS, primary screen (AID 1508626;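 active = luciferase signal above three times the same-plate solvent-only control wells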;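 also: luciferase driven by Gal4-ERK5 fusion binding five Gal4 sites before minimal TATA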). Conditions: HeLa Gal4-ERK5 transactivation, 18 h, at 5 µM, stronger effect = higher value.
Assay [15] can be described thus: galactose survival enhancers in mitochondrial complex I cybrids – cell-based, galactose medium, ATP luminescence, primary screen (AID 1645843;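 active = z-score of at least 1.8 in each of two replicates, scored against plate mean and spread of sample wells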;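 also: positive z means more ATP and so rescue of galactose-driven cybrid death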). The conditions noted are these: complex I mutant cybrid cells, 72 h, stronger effect = higher value.
The mark [16] stands for this setting: measured here: epithelial PC-3E GFP cell survival.
Where [17] appears, read: measured here: mesenchymal TEM4-18 mCherry cell survival.
The mark [18] stands for this setting: stronger effect = lower value, cell number ratio, induced over uninduced.
Setting [19] is: measured here: relative caspase fold change +Dox/-Dox.
Where [20] appears, read: measured here: total cells with miR-34 induction, stronger effect = lower value.
[21] abbreviates: measured here: total cells without miR-34 induction.
[22] abbreviates: MELAS cybrid survival, CellTiter-Glo 48 h, stronger effect = higher value.
Setting [23] is: Rieske KO mouse fibroblast survival, CellTiter-Glo 72 h.

Structures are written as SMILES. Where “and” joins values, the source holds several entries; their conditions need not be identical. Equal values may be shown once. Results filed as inconclusive are left out. Calls of active or inactive are those of the source. Unless noted, the limit is not given here; nearly all actives have AC50 up to about 26 µM.

Sequence of NAD(+) hydrolase SARM1 (Homo sapiens) (Q6SZW1 whole entry, looked up): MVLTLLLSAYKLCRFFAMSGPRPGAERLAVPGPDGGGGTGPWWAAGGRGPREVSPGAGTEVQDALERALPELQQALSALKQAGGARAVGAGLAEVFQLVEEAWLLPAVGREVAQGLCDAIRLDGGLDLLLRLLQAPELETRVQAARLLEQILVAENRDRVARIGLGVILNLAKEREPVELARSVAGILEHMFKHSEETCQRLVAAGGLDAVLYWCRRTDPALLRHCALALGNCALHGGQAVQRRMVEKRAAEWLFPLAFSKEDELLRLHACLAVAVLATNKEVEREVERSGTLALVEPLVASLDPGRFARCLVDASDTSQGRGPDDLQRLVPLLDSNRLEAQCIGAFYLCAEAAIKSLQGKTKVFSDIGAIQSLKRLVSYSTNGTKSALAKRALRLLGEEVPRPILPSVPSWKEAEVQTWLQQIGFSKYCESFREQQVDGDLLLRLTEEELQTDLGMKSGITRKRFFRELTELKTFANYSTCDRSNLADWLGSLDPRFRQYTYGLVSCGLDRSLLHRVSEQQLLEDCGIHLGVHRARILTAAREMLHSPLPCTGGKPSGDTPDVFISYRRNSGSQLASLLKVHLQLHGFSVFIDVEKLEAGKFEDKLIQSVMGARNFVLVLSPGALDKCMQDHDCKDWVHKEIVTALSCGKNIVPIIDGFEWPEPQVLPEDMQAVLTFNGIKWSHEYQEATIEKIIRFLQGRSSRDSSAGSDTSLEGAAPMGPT
Sequence of Mitogen-activated protein kinase 7 (Homo sapiens) (Q13164 whole entry, looked up, the tested form may be a part): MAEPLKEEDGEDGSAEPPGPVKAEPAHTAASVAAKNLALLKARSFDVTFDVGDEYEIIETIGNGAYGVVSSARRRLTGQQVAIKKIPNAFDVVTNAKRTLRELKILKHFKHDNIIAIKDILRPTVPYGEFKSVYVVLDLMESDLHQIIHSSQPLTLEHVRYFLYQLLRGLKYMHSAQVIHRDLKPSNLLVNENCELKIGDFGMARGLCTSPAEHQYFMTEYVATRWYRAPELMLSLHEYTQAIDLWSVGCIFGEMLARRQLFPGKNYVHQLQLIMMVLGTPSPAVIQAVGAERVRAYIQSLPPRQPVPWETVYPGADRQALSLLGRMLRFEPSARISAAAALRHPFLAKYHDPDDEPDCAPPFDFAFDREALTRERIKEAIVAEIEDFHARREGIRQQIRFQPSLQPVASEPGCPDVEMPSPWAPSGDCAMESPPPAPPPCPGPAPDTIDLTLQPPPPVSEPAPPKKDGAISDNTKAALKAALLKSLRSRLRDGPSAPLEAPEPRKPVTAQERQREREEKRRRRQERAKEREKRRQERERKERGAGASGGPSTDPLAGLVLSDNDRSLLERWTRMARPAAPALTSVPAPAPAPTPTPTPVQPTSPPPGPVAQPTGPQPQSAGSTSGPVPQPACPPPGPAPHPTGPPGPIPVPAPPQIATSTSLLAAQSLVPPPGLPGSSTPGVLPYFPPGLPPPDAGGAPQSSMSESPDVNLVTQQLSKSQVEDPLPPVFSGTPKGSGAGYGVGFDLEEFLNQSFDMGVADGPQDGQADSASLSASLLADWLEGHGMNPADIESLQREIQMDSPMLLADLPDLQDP

For the compound `OC(c1cc(C(F)(F)F)nc2c(C(F)(F)F)cccc12)C1CCCCN1` (stereo not given), the red/green cell ratio (normalised) in assay [1] is 0.94 (inactive). Besides, the normalised cell number in [1] (setting [16]) was 1.16; in assay [1] (setting [17]), 1.1. The AC50 is 20.9 µM (active) in assay [2], 26.4 µM (active) in [3] and 20.9 µM (active) in assay [4]. Further, the fold change is 0.709 (inactive) and 0.928 (inactive) in [5] (setting [18]); 1.51 and 4.5 in assay [5] (setting [19]). For the same compound, the cell count in [5] (setting [20]) is 3010 and 11200; in assay [5] (setting [21]) it was 4250 and 12100. Further, the figures for the z-score in assay [6] (setting [22]) and in assay [6] (setting [23]) were -2.19 (inactive) and -3.08, respectively.
On to `COc1ccc2nc3cc(Cl)ccc3c(Nc3cc(CN4CCCC4)c(O)c(CN4CCCC4)c3)c2n1`, for which, in assay [1], the red/green cell ratio (normalised) is 1.19 (inactive). Besides, the normalised cell number in assay [1] (setting [16]) amounted to 0.83; in assay [1] (setting [17]), 0.98. The AC50 was 9.34 µM (active) in assay [2], 13.2 µM (active) in [8], 7.42 µM (active) in assay [4] and 11.8 µM (active) in assay [10]. For the same compound, the compound was called inactive in assay [7] and in [9]. Besides, the IC50 in [11] was 10.5 µM (active). In addition, the results for the fold change in assay [5] (setting [18]) and in assay [5] (setting [19]) were 1.01 (inactive) and 0.832, respectively. In addition, the cell count was 2320 in [5] (setting [20]) and 2290 in [5] (setting [21]). The remaining NAD in assay [12] is 10 nM (inactive).
With `Cc1coc2c1C(=O)C(=O)c1c-2ccc2c1CCCC2(C)C`, the parasite load remaining in assay [13] is 23.1% (inactive). In assay [13], this compound yielded a viability of 97.5%. In addition, the red/green cell ratio (normalised) in assay [1] was 1.04 (inactive). Also, the figures for the normalised cell number in assay [1] (setting [16]) and in assay [1] (setting [17]) were 0.67 and 0.7, respectively. The AC50 is 5.9 µM (active) in assay [2]; 3.32 µM (active) in assay [3]; 5.9 µM (active) in assay [8]; 16.6 µM (active) in assay [4]; 7.42 µM (active) in assay [10]. For the same compound, the outcome in [7] and in assay [11] was inactive. The fold change in assay [5] (setting [18]) is 1.17 (inactive) and 1.16 (inactive) and 1.64 (inactive); in assay [5] (setting [19]) it was 1.11 and 0.52 and 0.868. Besides, the cell count is 934 and 1820 and 2140 in assay [5] (setting [20]); 800 and 1570 and 1300 in [5] (setting [21]). Besides, the z-score in assay [6] (setting [22]) is 0.593 (inactive) and 0.0182 (inactive); in [6] (setting [23]), 0.381 and 0.81; in assay [15], -1.64 (inactive). For the same compound, the luciferase signal in assay [14] is 32 AU (inactive).
For `Clc1ccc(CCC(Cn2ccnc2)Sc2c(Cl)cccc2Cl)cc1` (stereo not given), the red/green cell ratio (normalised) in [1] was 0.84 (inactive). Moreover, the normalised cell number in assay [1] (setting [16]) turned out to be 1.26; in [1] (setting [17]) it was 1.06. Further, the call in assay [4] and in assay [10] was inactive. For the same compound, in assay [12], the remaining NAD is 10 nM (inactive).
With `N#CC(c1ccc(Cl)cc1)c1c(Cl)cc(-n2ncc(=O)[nH]c2=O)cc1Cl` (stereo not given), the parasite load remaining in [13] was 30.6% (inactive). Further, the viability in [13] stood at 99%. The red/green cell ratio (normalised) in assay [1] is 0.84 (inactive). For the same compound, the normalised cell number came to 1.03 in assay [1] (setting [16]) and 0.86 in assay [1] (setting [17]). In addition, the concentration at half-maximal activity (AC50) in assay [7] was 23.5 µM (active); in assay [9] it was 13.2 µM (active). The result in assay [8] and in assay [10] was inactive. Moreover, the fold change is 0.879 (inactive) and 0.842 (inactive) in assay [5] (setting [18]); 1.15 and 1.36 in assay [5] (setting [19]). Besides, the cell count in [5] (setting [20]) was 7450 and 8470; in [5] (setting [21]) it was 8480 and 10000. For the same compound, the z-score in assay [6] (setting [22]) was -0.404 (inactive) and -1.37 (inactive) and -0.711 (inactive); in [6] (setting [23]), 0.144 and -0.703 and -0.429; in assay [15] it was -0.445 (inactive). The remaining NAD in [12] was 10 nM (inactive).

A word on the AC50: it is the midpoint of the concentration-response curve, whichever way the signal moves. A word on the IC50: it is the concentration at which inhibition is half-maximal. What is called viability is the share of living cells, or the viability signal relative to a control.
